“And” between values parts separate entries of the source, which are not always exact repeats. Equal values may be shown once. Inconclusive results are not listed. More than one record can exist for a structure, and the calls need not agree. The source made the active and inactive calls. Unless noted, the call rests on the fitted dose curve; in most records, active means well fitted curve in the direction sought with a large enough effect in the repeat runs; inconclusive means weak or mixed curves; inactive means no such curve, though single readings can be large; an effect the other way counts as inactive or inconclusive.
Tests used:
[1] = qHTS assay to identify small molecule agonists of the RXR signaling pathway - cell viability counter screen (AID 1159529); further: nearly all actives have a fitted effect of over 50% in size; further: potency means the concentration at half of the fitted maximal effect
Outline: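 Compounds dissolved in DMSO were pinned onto HEK 293T cells carrying a beta-lactamase reporter under RXR-alpha control and incubated 16 hr. Cytotoxicity was then quantified by CellTiter-Glo luminescence.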

[2] = qHTS assay to identify small molecule antagonists of the retinoid acid receptor (RAR) signaling pathway - cell viability counter screen (AID 1159551); further: nearly all actives have a fitted effect of over 35% in size
Outline: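 Viability of C3RL4 cells is quantified from ATP by luminescence after 6 h treatment at 37 C with compounds and 1 uM retinol.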

[3] = qHTS assay to identify small molecule antagonists of the retinoic acid receptor (RAR) signaling pathway (AID 1159552; further: nearly all actives have a fitted effect of over 50% in size; further: potency means the concentration at half of the fitted maximal effect)
Outline: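 Test chemicals and DMSO controls were pin-transferred onto C3RL4 cells a day after seeding; retinol (1 uM final) followed at once. Luminescent reporter output was quantified after 6 hr of co-incubation and 30 min with detection reagent.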

[4] = qHTS assay to identify small molecule agonists of the retinoic acid receptor (RAR) signaling pathway (AID 1159553); conditions: C3RL4 RARE luciferase reporter, agonist, 6 h; activation: at 73.3 µM (top of the series) unless noted
Outline: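 Compounds dissolved in DMSO were pinned onto C3RL4 cells seeded the previous day, and plates were held 6 hr at 37 C. RARE-driven luciferase output was then read by luminescence.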

[5] = qHTS assay to identify small molecule antagonists of the estrogen related receptor (ERR) signaling pathway from Tox21 library - cell viability counter screen (AID 1224834); further: nearly all actives have a fitted effect of over 30% in size; further: potency means the concentration at half of the fitted maximal effect
Outline: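 In this quantitative HTS format, ERR cells receive compounds in DMSO and are incubated for 17.5 h at 37 C. Live-cell protease activity is then detected with CellTiter-Fluor.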

[6] = qHTS assay to identify small molecule agonists of the constitutive androstane receptor (CAR) signaling pathway - cell viability counter screen (AID 1224836); further: nearly all actives have a fitted effect of over 45% in size
Outline: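 23 h treatment, 37 C, 5% CO2. Cell line: HepG2 stably expressing hCAR with a CYP2B6-2.2kb construct. Co-treatment: PK11195, 0.75 uM final. Read-out: CellTiter-Fluor fluorescence intensity.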

[7] = qHTS assay to identify small molecule antagonists of the constitutive androstane receptor (CAR) signaling pathway - cell viability counter screen (AID 1224837); further: nearly all actives have a fitted effect of over 45% in size
Outline: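 In quantitative HTS format, compounds at 15 concentrations were applied to HepG2 cells double-transfected with hCAR and CYP2B6-2.2kb under 50 nM CITCO stimulation; live-cell protease activity was read after 23 hr via CellTiter-Fluor.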

[8] = biological target: Nuclear receptor subfamily 1 group I member 3 (Homo sapiens) (UniProt Q14994); assay: qHTS assay to identify small molecule antagonists of the constitutive androstane receptor (CAR) signaling pathway (AID 1224838); further: nearly all actives have a fitted effect of over 40% in size; further: potency means the concentration at half of the fitted maximal effect
Chain of Nuclear receptor subfamily 1 group I member 3 (Homo sapiens) (Q14994 whole entry, looked up): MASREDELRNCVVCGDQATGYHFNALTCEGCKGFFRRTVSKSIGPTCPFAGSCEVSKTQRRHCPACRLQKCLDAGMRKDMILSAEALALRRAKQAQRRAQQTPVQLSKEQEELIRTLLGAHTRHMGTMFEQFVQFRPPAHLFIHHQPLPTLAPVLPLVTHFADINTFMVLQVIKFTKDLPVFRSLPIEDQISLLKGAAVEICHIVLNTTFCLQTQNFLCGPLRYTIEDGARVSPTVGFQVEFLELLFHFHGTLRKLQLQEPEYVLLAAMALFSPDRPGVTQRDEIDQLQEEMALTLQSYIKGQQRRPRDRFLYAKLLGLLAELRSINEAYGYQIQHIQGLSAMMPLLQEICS
Outline: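 CITCO-stimulated (50 nM final) HepG2 cells stably transfected with hCAR and CYP2B6-2.2kb luciferase were exposed to compounds at 15 concentrations for 24 h at 37 C/5% CO2. A luciferase reagent was added and luminescence recorded after 30 min.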

[9] = biological target: Nuclear receptor subfamily 1 group I member 3 (Homo sapiens) (UniProt Q14994); assay: qHTS assay to identify small molecule agonists of the constitutive androstane receptor (CAR) signaling pathway (AID 1224839);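 further: HepG2 cells stably carrying human CAR and a CYP2B6 luciferase reporter; nearly all actives have a fitted effect of over 15% in size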
Outline: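 Compounds tested at 15 concentrations on HepG2 cells stably harbouring hCAR and CYP2B6-2.2kb reporter constructs, co-treated with PK11195 (0.75 uM final), 24 h at 37 C; luminescent reporter signal quantified.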

[10] = qHTS assay to identify small molecule antagonists of the estrogen related receptor signaling pathway with the pleiotropic PPARgamma coactivator (PGC) from Tox21 10K library - cell viability counter screen (AID 1224840; active means well fitted cell-killing curve with a large enough effect in the repeat runs, not every such curve was filed as active; further: nearly all actives have a fitted effect of over 40% in size; further: potency means the concentration at half of the fitted maximal effect)
Outline: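 Viability counter screen, PGC/ERR cells: 17.5 h compound exposure at 37 C, CellTiter-Fluor fluorescence endpoint.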

[11] = biological target: Thyrotropin receptor (Homo sapiens) (UniProt P16473); assay: qHTS assay to identify small molecule agonists of the thyroid stimulating hormone receptor (TSHR) signaling pathway (AID 1224843; calls by dose curve; further: nearly all actives have a fitted effect of over 45% in size; further: potency means the concentration at half of the fitted maximal effect)
Chain of Thyrotropin receptor (Homo sapiens) (P16473 whole entry, looked up): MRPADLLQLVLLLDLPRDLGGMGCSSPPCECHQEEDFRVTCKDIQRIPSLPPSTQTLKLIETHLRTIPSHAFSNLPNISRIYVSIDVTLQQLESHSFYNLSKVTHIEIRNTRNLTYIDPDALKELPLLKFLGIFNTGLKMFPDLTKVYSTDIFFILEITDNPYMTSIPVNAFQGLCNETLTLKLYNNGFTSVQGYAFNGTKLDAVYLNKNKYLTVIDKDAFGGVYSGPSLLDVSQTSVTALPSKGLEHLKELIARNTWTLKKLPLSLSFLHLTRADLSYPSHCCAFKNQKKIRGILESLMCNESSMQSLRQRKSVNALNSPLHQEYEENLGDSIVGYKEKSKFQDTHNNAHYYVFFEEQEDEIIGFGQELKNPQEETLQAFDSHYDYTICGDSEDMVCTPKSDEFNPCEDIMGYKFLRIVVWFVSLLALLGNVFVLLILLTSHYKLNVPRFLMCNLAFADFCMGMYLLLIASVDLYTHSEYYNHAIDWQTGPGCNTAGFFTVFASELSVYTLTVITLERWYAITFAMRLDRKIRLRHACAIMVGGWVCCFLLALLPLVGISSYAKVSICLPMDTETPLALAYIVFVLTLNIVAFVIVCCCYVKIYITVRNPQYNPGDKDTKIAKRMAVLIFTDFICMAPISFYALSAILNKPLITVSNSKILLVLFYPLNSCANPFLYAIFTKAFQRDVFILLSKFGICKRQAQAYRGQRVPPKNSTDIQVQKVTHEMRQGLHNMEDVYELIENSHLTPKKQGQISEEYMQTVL
Outline: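 HEK293/TSHR, 800 cells/well; cpd 30 min RT; add cAMP-d2 + anti-cAMP-cryptate, 1 h RT; fluorescence read on plate reader. 15-pt titration, n=3.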

[12] = biological target: Luciferin 4-monooxygenase (Photinus pyralis) (UniProt P08659); assay: qHTS assay to identify small molecule inhibitors of firefly luciferase (AID 1224835); further: nearly all actives have a fitted effect of over 25% in size; further: potency means the concentration at half of the fitted maximal effect
Chain of Luciferin 4-monooxygenase (Photinus pyralis) (P08659 whole entry, looked up): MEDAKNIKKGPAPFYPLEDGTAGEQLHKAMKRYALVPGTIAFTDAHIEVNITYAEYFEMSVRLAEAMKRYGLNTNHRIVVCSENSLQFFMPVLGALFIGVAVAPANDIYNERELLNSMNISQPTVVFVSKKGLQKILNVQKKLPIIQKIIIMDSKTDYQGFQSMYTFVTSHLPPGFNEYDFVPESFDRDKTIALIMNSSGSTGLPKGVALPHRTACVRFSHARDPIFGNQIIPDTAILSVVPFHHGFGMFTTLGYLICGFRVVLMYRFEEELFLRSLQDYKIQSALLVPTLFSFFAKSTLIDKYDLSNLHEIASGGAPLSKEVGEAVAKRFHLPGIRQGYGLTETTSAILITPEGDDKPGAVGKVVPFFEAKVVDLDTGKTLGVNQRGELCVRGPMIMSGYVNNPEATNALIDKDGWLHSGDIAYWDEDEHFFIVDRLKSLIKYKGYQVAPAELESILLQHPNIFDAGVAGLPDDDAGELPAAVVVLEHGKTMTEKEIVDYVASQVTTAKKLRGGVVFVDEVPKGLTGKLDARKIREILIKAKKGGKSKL
Outline: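 Biochemical qHTS: compounds run as interplate titrations against purified firefly enzyme, with D-luciferin and ATP each at its KM concentration. Light output recorded by CCD imaging.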

[13] = qHTS assay to identify small molecule antagonists of the estrogen related receptor signaling pathway with the pleiotropic PPARgamma coactivator (PGC) from Tox21 10K library (AID 1224841; call rule not given here; further: actives are mostly falling curves and most rising ones were filed inactive; nearly all actives have a fitted effect of over 50% in size; further: potency means the concentration at half of the fitted maximal effect)
Outline: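 In the PGC/ERR line, DMSO solutions of test chemicals are pin-delivered to 2,000 cells/well six hours after dispensing. Following eighteen hours' incubation, One-Glo reagent is added and luminescence recorded.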

[14] = qHTS assay to identify small molecule agonists of the estrogen related receptor signaling pathway with the pleiotropic PPARgamma coactivator (PGC) from Tox21 10K library (AID 1224842); further: nearly all actives have a fitted effect of over 15% in size; further: potency means the concentration at half of the fitted maximal effect
Outline: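 PGC/ERR reporter cell line, 2,000 cells per well, incubated 6 h at 37 C before 23 nL compound in DMSO was added. After 18 h at 37 C, One-Glo luminescence read following 30 min at room temperature.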

[15] = qHTS assay to identify small molecule antagonists of the estrogen related receptor (ERR) signaling pathway - cell viability counter screen (AID 1224818)
Outline: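 Cytotoxicity check run alongside the ERR antagonist screen: cells exposed to test compounds 17.5 h at 37 C, viability taken as CellTiter-Fluor fluorescence intensity.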

[16] = qHTS assay to identify small molecule antagonists of the estrogen related receptor (ERR) signaling pathway (AID 1224819;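 further: luminescence from an ERR-driven luciferase reporter measured with One-Glo reagent; nearly all actives have a fitted effect of over 50% in size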)
Outline: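 ERR reporter cells were plated at 2,000 cells/well and left 6 h at 37 C/5% CO2 before pin-tool transfer of compounds in DMSO. After 18 h at 37 C, One-Glo was added and luminescence was read 30 min later at room temperature.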

[17] = qHTS assay to identify small molecule agonists of the estrogen related receptor (ERR) signaling pathway (AID 1224820)
Outline: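 Luminescence readout (One-Glo, 30 min RT) from NTP-supplied ERR cell line exposed to compounds for 18 h at 37 C. Cells seeded 2,000 per well and pre-incubated 6 h before pin-tool compound transfer.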

[18] = test system: estrogen-related receptor alpha (ERRalpha) with PGC-1alpha coactivator, human; assay: qHTS assay to identify small molecule antagonists of the estrogen related receptor signaling pathway with the pleiotropic PPARgamma coactivator (PGC) (AID 1224821; calls by dose curve)
Outline: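 PGC/ERR reporter cells; 6 h pre-incubation 37 C/5% CO2; pin-tool compound in DMSO, 18 h 37 C; One-Glo added, 30 min RT; luminescence read. qHTS antagonist mode.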

[19] = qHTS assay to identify small molecule antagonists of the estrogen related receptor signaling pathway with the pleiotropic PPARgamma coactivator (PGC) cell viability counter screen (AID 1224822)
Outline: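 Viable cell signal (CellTiter-Fluor, 30 min, 37 C/5% CO2) was measured in PGC/ERR cells after a 17.5 h compound incubation.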

[20] = qHTS assay to identify small molecule agonists of the estrogen related receptor signaling pathway with the pleiotropic PPARgamma coactivator (PGC) (AID 1224823)
Outline: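 Luminescence readout (One-Glo, 30 min RT) from PGC/ERR cell line treated 18 h at 37 C with pin-tool-delivered DMSO compound solutions; cells plated 6 h before dosing. Quantitative HTS format.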
On the % scale 0 is the no-effect control and ±100 the full control effect.

Cc1ccc(N)c([N+](=O)[O-])c1
inactive: Potency [1] | Potency [2] | Potency [3] | Potency [4] | Potency [5] | Potency [6] | Potency [7] | Potency [8] | Potency [9] | Potency [10] | Potency [11]

IC(I)I
inactive: Potency [1] | Potency [2] | Potency [3] | Potency [4] | Potency [5] | Potency [6] | Potency [7] | Potency [10] | Potency [14] | Potency [11]
48.5 µM (active) and inactive: Potency [13]
active: Potency [12] 35.5 µM and 35.6 µM

OC[C@@H](O)[C@@H](O[C@@H]1O[C@H](CO)[C@H](O)[C@H](O)[C@H]1O)[C@H](O)[C@@H](O)CO
inactive: Potency [1] | Potency [2] | Potency [4] | Potency [5] | Potency [12] | Potency [6] | Potency [7] | Potency [8] | Potency [9] | Potency [10] | Potency [13] | Potency [14] | Potency [11]

O=C(O)c1cc(=O)[nH]c(=O)[nH]1
inactive: Potency [1] | Potency [2] | Potency [3] | Potency [4] | Potency [5] | Potency [12] | Potency [6] | Potency [7] | Potency [10] | Potency [13] | Potency [14] | Potency [11]

Cc1ccc([N+](=O)[O-])c(C)c1
24.6 µM (active) and inactive: Potency [1]
61.1 µM (active) and inactive: Potency [13]
21.7 µM (active) and inactive: Potency [10]
17.2 µM (active) and inactive: Potency [5]
31.7 µM (active) and inactive: Potency [12]
inactive: Potency [2] | Potency [4] | Potency [9] | Potency [14] | Potency [11]
6.11 µM (active) and inactive: Potency [3]
8.63 µM (active) and inactive: Potency [8]

CNC[C@H](O)c1ccc(O)c(O)c1
inactive: Potency [1] | Potency [2] | Potency [4] | outcome [15] | outcome [16] | outcome [17] | outcome [18] | outcome [19] | outcome [20] | viability change, negative = cytotoxic [5] 2.34% [at 19 µM] | Potency [12] | Potency [6] | Potency [7] | Potency [8] | Potency [9] | Potency [10] | Potency [13]
active: Potency [14] 1.54 µM and 1.16 µM | Potency [11] 770 nM and 2.31 µM

FC(F)(F)C(Cl)Br (stereo not given)
inactive: Potency [1] | Potency [2] | Potency [3] | Potency [4] | Potency [5] | Potency [12] | Potency [6] | Potency [7] | Potency [10] | Potency [13] | Potency [14] | Potency [11]

CN1CCOCC1
inactive: Potency [1] | Potency [2] | Potency [3] | Potency [4] | Potency [5] | Potency [6] | Potency [7] | Potency [8] | Potency [9] | Potency [10] | Potency [13] | Potency [14]

CCCCCC1C(=O)CCC1CC(=O)OC (stereo not given)
inactive: Potency [1] | Potency [2] | Potency [3] | Potency [4] | Potency [5] | Potency [12] | Potency [6] | Potency [7] | Potency [10] | Potency [13] | Potency [14] | Potency [11]

Source: PubChem BioAssay (Tox21)
